What is called inhibition is how much of the control response was suppressed.

Values without a mark were called inactive. The rule behind the calls is not given here.

For the experiment, the target named is Pantothenate synthetase (Mycobacterium tuberculosis (strain ATCC 25618 / H37Rv)) (UniProt P9WIL5). Briefly: Recombinant Mtb pantothenate synthetase (PanC) inhibitors, coupled enzyme, confirmatory (AID 375).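 Note: 0% = full reaction with vehicle and 100% = no enzyme background.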 The note with it: coupled enzyme assay; at 10 µM, stronger effect = higher value.
Pantothenate synthetase (Mycobacterium tuberculosis (strain ATCC 25618 / H37Rv)), sequence (P9WIL5 whole entry, looked up): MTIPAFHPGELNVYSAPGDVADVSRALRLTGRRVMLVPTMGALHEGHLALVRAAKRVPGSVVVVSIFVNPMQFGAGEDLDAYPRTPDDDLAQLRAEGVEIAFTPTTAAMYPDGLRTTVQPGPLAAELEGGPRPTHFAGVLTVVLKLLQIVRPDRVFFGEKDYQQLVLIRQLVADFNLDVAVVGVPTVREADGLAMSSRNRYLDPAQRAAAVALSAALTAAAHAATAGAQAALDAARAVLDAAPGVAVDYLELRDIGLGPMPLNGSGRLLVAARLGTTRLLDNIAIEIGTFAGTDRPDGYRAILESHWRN
In the case of `O=C(NCc1ccco1)c1csc(Nc2ccccc2Cl)n1`, the inhibition is 0%.

As to `Cc1cc(C(C)(C)C)c(O)c(C)c1CC1=NCCN1`, the inhibition is 0%.

For `COc1cccc(NC(=O)Cc2nnc(SCC(=O)c3ccccc3)n2C)c1`, the inhibition was 0%.

In the case of `Cc1ccccc1-c1nc(CN2CCC(C(=O)NC3CCN(Cc4ccccc4)CC3)CC2)c(C)o1`, the inhibition was 0%.

For `CC(C)CCn1c(NCCc2ccccc2)nc2c1c(=O)n(C)c(=O)n2C`, the inhibition was 0%.

Regarding `COc1ccccc1N1CCN(C(=O)C2CCN(S(=O)(=O)c3ccc(F)cc3)CC2)CC1`, the inhibition is 0%.

Turning to `CCc1nc(C)c(C#N)c2cc(OC)c(OC)cc12`, the inhibition is 0%.

Turning to `O=C1CN(c2ccccc2F)C(=O)CN1c1ccccc1F`, the inhibition is 0%.

In the case of `O=S(CC(O)COCc1ccc(Cl)cc1)c1ccccn1` (stereo not given), the inhibition is 0%.

With `CC(C(=O)c1ccccc1)n1cnc2ccccc2c1=O` (stereo not given), the inhibition is 9%.

In the case of `Oc1ccc(/C=C/c2cc(O)cc(O)c2)cc1`, the inhibition was 0%.

For the molecule `COc1ccccc1-n1c(-c2cccnc2)n[nH]c1=S`, the inhibition was 0%.

As for `O=C(Nc1ccccc1)N1C(=O)C2(OCCO2)c2ccccc21`, the inhibition is 0%.

Regarding `CCCCN(Cc1cc2cc(OC)ccc2[nH]c1=O)C(=O)COc1ccccc1`, the inhibition was 2%.

Take `Oc1ccccc1-c1cc(C(F)(F)C(F)F)[nH]n1`: the inhibition was 0%.

Take `COc1ccc2c(c1)CCc1c(C(=O)N3CCCc4ccccc43)noc1-2`: the inhibition was 4%.

On to `COc1ccccc1-c1nc(SCc2ccccn2)n[nH]1`, for which the inhibition is 0%.

Consider `CCOC(=O)c1c(C)[nH]c(C(=O)CSc2nc3ccccc3o2)c1C`, for which the inhibition is 0%.

As for `CNCCCN1c2ccccc2CCc2ccccc21`, the inhibition was 0%.

For the molecule `CC(C)=CCC(C)(C)C1OCCN1C(=O)c1ccccc1` (stereo not given), the inhibition was 2%.

On to `CCOC(=O)N1CCC(NC(=O)C2CCC(Cn3c(=O)[nH]c4ccccc4c3=O)CC2)CC1` (stereo not given), for which the inhibition is 9%.

As to `CC(CCc1ccccc1)NCC(O)c1ccc(O)c(C(N)=O)c1` (stereo not given), the inhibition was 2%.

For `CCCCc1c(O)nc(SCCN(C)C)n(-c2ccccc2)c1=O`, the inhibition is 0%.

As to `COc1ccc2nc(C)cc(N3CCOCC3)c2c1`, the inhibition was 0%.

Take `CCC1C(=O)N=C(SCC(=O)Nc2cccc3ccccc23)NC1=O` (stereo not given): the inhibition was 0%.

Take `CCn1nc(C(=O)OCC(=O)N2CCc3ccccc32)c2ccccc2c1=O`: the inhibition was 7%.

In the case of `COc1cccc(S(=O)(=O)Nc2ccc(C(=O)N3CCN(C(=O)c4ccco4)CC3)cc2)c1`, the inhibition was 0%.

For `Cc1cc(C)c(C)c(S(=O)(=O)Nc2ccc(O)cc2)c1C`, the inhibition is 10%.

As to `Cc1nnc(NCc2n[nH]c(=O)c3ccccc23)c2ccccc12`, the inhibition is 13%.

For `CCOCCCn1c(=NC(C)=O)c(C(=O)OCC)cc2c(=O)n3ccccc3nc21`, the inhibition was 0%.

`Nc1nc(CN2CCN(Cc3ccc4c(c3)OCO4)CC2)nc(Nc2ccccc2)n1`: the inhibition was 0%.

Turning to `CCOC(=O)C1=C(C)N(C)C(=O)NC1c1ccccc1OC` (stereo not given), the inhibition was 0%.

Consider `Cc1ncc([N+](=O)[O-])n1CCO`, for which the inhibition is 1%.

In the case of `CCn1c(CC(=O)Nc2cccc(OC)c2)nnc1SCC(=O)Nc1nccs1`, the inhibition was 0%.

Turning to `CCOC(=O)C1CCCN(C(=O)c2cccs2)C1` (stereo not given), the inhibition was 8%.

With `COC(=O)CCCCCc1ccc(C(C)=O)s1`, the inhibition is 4%.

As for `COc1cc(C(=O)N2CCN(c3cc(Cl)ccc3Cl)CC2)cc(OC)c1OC`, the inhibition was 1%.

For the molecule `COC(=O)CSc1nnc(CSc2nc(C)cc(C)n2)n1Cc1ccco1`, the inhibition is 0%.

For the molecule `COCC(C)NC(=O)CCS(=O)(=O)c1nc(-c2ccc(OC)cc2)cc(C(F)(F)F)n1` (stereo not given), the inhibition was 0%.

As for `Cc1c(NC(=O)Cn2nc(C(=O)O)c3ccccc3c2=O)c(=O)n(-c2ccccc2)n1C`, the inhibition is 0%.

The record behind these values is PubChem BioAssay.
